The campaign covered roughly 200,000 compounds. About 18,000 (9%) were called active. For the sample, actives were picked, then their nearest neighbours and some compounds at random. Unmarked numbers belong to inactive results. Cut-off read from the data, not from the text of the source: active = inhibition above about 50%; inactive = the rest.

The nature of this assay: antileishmanial activity against promastigotes – primary screen (AID 1063).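 Note: promastigotes grown with compound for 44 hours at 28 °C.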 Conditions: Leishmania major promastigotes, resazurin fluorescence viability; at 10 µM; hits give high values.
In the case of `COc1ccc(C2=NN(c3ccccc3)C(c3cccs3)C2)cc1` (stereo not given), the inhibition (in general, the drop in the measured response relative to a control, in per cent) is 44.3%.

Take `O=C(CN(CC1CCCO1)C(=O)CNS(=O)(=O)c1ccc(F)cc1)NCc1ccco1` (stereo not given): the inhibition was -10%. For `CC1(C)NC(=O)N(CCOc2cccc(Oc3ccccc3)c2)C1=O`, the inhibition was -11.3%. The result for `Cc1ccccc1C(OCC(O)CN1CCCCC1CCO)c1ccccc1` (stereo not given) reads 99.7% (active); that for `COc1ccc(N(CC(=O)NC2CCCC2)C(=O)CS(=O)CC(=O)Nc2ccc3c(c2)OCO3)cc1` (stereo not given), -10.1%. The value for `CC1(C)CC(=O)c2ccc(O)cc2O1` was -5.54%; that for `CCOc1ccc2nc(NC(=O)c3cc([N+](=O)[O-])ccc3N3CCOCC3)sc2c1` was 96% (active).

In the case of `CC(CN1CCOCC1)c1ccccc1` (stereo not given), the inhibition was 5.49%.

As for `CCN(CC)CCOCCOc1ccc(Cl)c2ccccc12`, the inhibition was 99.7% (active).

Turning to `C=CCO/N=C/C1=C(O)C(C(=O)OC)C(C)(C)CC1=O` (stereo not given), the inhibition was -2.09%. The value for `COc1ccc(-c2nnc(SC(C)C#N)o2)cc1` (stereo not given) was -3.1%. The result for `COc1ccc(-c2nc3cc([N+](=O)[O-])ccc3o2)cc1OC` reads -4.49%. The value for `COc1ccc(C2C(C#N)=C(N)N(c3ncn[nH]3)C3=C2C(=O)CCC3)cc1` (stereo not given) was -5.04%; that for `Cc1ccc2nc(-c3ccc(NC(=O)c4cccnc4)cc3)oc2c1` was -5.33%.

Consider `CC1CCCN(C(C(=O)Nc2ccc(C(C)C)cc2)c2ccc3c(c2)OCO3)C1` (stereo not given), for which the inhibition is 26.3%.

`Cc1nnc(NC(=O)/C=C/c2ccco2)s1`: the inhibition is 21.5%. The result for `O=[N+]([O-])c1ccc2oc(-c3cccc(O)c3)nc2c1` reads -1.6%.

Take `O=C(CN1CCSCC1)N/N=C/c1ccc(Cl)cc1`: the inhibition was 7.06%. The result for `Cc1cc(OC(=O)c2ccccc2)c([N+](=O)[O-])c(=O)[nH]1` reads -2.98%.

For `O=C(O)[C@@H]1CCCN1c1ncnc2sc3c(c12)CCC3`, the inhibition is -0.86%. The value for `O=C(Cn1cc(-c2nnnn2-c2ccc(Cl)cc2)c(=O)c2ccccc21)c1ccccc1` was -4.69%.

Take `COC(=O)CSc1ncnc2c1cnn2-c1ccc(C)cc1C`: the inhibition was 2.35%. As to `Cc1nn(C)c(Oc2ccccc2)c1[N+](=O)[O-]`, the inhibition is 6.23%. As to `CSc1ccc(CN(C)CC(=O)NCc2ccc(F)cc2)cc1`, the inhibition was -5.11%. The result for `COc1ccc(C2CC(c3cccs3)=NN2C(=O)CSc2nncs2)cc1OC` (stereo not given) reads 8.19%; that for `COC(=O)C1=CN(Cc2ccc(OC)c(OC)c2)C=C(C(=O)OC)C1c1cccs1`, 100% (active); that for `Cc1ccc(OCCCn2c(=O)oc3ccccc32)cc1`, -3.5%. The value for `Cc1cccc(C(=O)OC(C)CN2CCN(C)CC2)c1` (stereo not given) was 3.94%; that for `COC(=O)CNC(=O)c1ccc(OC2CCN(C(=O)C3CC3)CC2)cc1` was -6.39%; that for `O=C(O)CCCCOn1ccnc1` was -5.36%. For the molecule `CN(CCc1cnn(C)c1)Cc1cn(C)nc1-c1ccccc1F`, the inhibition is -3.32%. The value for `COc1cc(NC(=S)N2CCCC(C)C2)c(OC)cc1Cl` (stereo not given) was 6.09%; that for `c1ccc(-c2nnc(N3CCOCC3)c3ccccc23)cc1` was 14%. The result for `COc1ccc([N+](=O)[O-])cc1N(CC(O)Cn1nnc2ccccc21)S(=O)(=O)c1ccc(C)cc1` (stereo not given) reads 99% (active); that for `N/C(=N\OC(=O)CCc1ccccc1)c1cccnc1`, -5.44%; that for `O=C(C1CCN(C2CCN(Cc3ccc4cc(F)ccc4n3)CC2)CC1)N1CCCC1`, 48.3%. Regarding `COc1cccc(OC)c1C(=O)NC(=S)Nc1ccc(N2CCOCC2)c(Cl)c1`, the inhibition is 21.4%. The value for `Cc1cc(C)c2nc3nc(C)cc(C)c3c(N)c2c1` was 100% (active). The value for `COc1cc(/C=C/C(=O)OCC(=O)NC(=O)NCc2ccccc2)ccc1OCC#N` was -1.09%; that for `CCOC(=O)CN(Cc1ccc(OC)c(OC)c1)S(=O)(=O)c1ccc(OC)cc1` was 0.46%; that for `COc1ccc(/C=N/NC(=O)c2ccccc2)cc1OS(=O)(=O)c1ccccc1` was 4.68%. Take `Cc1cccn2c(CN(C)C3CCCc4ccccc43)c(C(=O)N3CCOCC3)nc12` (stereo not given): the inhibition is 7.87%. As to `CCN(CC)S(=O)(=O)c1ccc2[nH]cc(C(=O)NCCc3ccccc3)c(=O)c2c1`, the inhibition is 7.93%. The result for `Cc1ccc(CN2CCN(Cc3ccc4ncccc4c3)CC2CCO)cc1` (stereo not given) reads 73.7% (active); that for `CCOC(=O)c1sc2nc(C)nc(Nc3ccc(OC)c(OC)c3)c2c1C`, -0.22%.

Turning to `O=C(COc1cccc2ccccc12)Nc1cc(S(=O)(=O)N2CCOCC2)ccc1N1CCOCC1`, the inhibition was 61.2% (active). With `Cc1ccc(S(=O)(=O)CC(=O)Nc2c(C)n(C)n(-c3ccccc3)c2=O)cc1`, the inhibition was 2.54%. The result for `COC(=O)c1cccc(N(C(=O)c2ccco2)C(C(=O)NC2CCCC2)c2ccco2)c1` (stereo not given) reads 51.8% (active); that for `O=C(NC1CC1)C1CCCN(C(=O)NC2CCCCC2)C1` (stereo not given), 1.82%.

For `O=C(CCc1ccc(S(=O)(=O)NC2CCCCC2)cc1)NCc1ccccc1`, the inhibition is 43.9%. The result for `CCOC(=O)c1cnc2ccc(F)cc2c1Nc1ccc2c(c1)OCCO2` reads 85.4% (active); that for `CCNC(=O)CC1C(=O)N(c2ccc(F)cc2)C(=O)N1CCc1sccc1C` (stereo not given), -7.58%. The value for `COc1ccc(C(=O)NC(Cc2ccc(OC(=O)c3ccc(OC)cc3)cc2)C(=O)O)cc1` (stereo not given) was -3.89%; that for `O=C1c2ccccc2NC(c2ccccc2O)N1NS(=O)(=O)c1ccccc1` (stereo not given) was 7.23%; that for `COc1cc(NC(=O)c2cccnc2SC)cc(OC)c1` was 1.73%.

As to `CCOC(=O)c1sc(NC(=O)CSc2n[nH]c(CC)n2)nc1C`, the inhibition was -7.68%. The result for `O=C(N/N=C/c1ccc(Cl)cc1)c1nc2ccc([N+](=O)[O-])cc2c(=O)[nH]1` reads 13.4%; that for `Cc1noc(C)c1COc1cccc(C(=O)Nc2cccnc2)c1`, 4.43%; that for `COc1ccc(Cl)cc1NC(=O)C(C)N1CCc2ccccc21` (stereo not given), 16.9%. The result for `COc1ccc(-c2nn(-c3ccccc3)cc2/C=C\C(=O)N2CCOCC2)cc1[N+](=O)[O-]` reads 12.4%; that for `O=C(Nc1nnc(-c2ccco2)o1)c1ccc(S(=O)(=O)N2CCOCC2)cc1`, 3.15%. As to `Cc1cc(CNCc2c(C(=O)N(C)Cc3ccccc3)nc3ccccn23)nn1C`, the inhibition is 0.26%. The result for `O=C(NCCCn1ccnc1)Nc1ccc(Cl)cc1Cl` reads 0.73%; that for `COc1cc(COCC(O)CN2CCN(Cc3ccc4c(c3)OCO4)CC2)cc(OC)c1OC` (stereo not given), 2.04%. The value for `Cc1ccc(OCCCC(=O)NC(C)c2ccccc2)c(C)c1` (stereo not given) was 11.7%; that for `O=C(c1ccc(Cl)c(Cl)c1)N1CCCC1` was -4.87%. The value for `CCn1c(COc2ccc(OC)cc2)nnc1SCC(=O)Nc1cc(OC)ccc1OC` was 60.8% (active); that for `O=C(NCc1ccccc1)C1=C[C@H](C2CC2)C[C@H](OCc2ccc(CO)cc2)O1` was 6.42%. Take `OCCC1CN(Cc2cccn2-c2nccs2)CCN1CCc1ccccc1` (stereo not given): the inhibition was 11.3%.

Turning to `Cc1ccc(-n2c(SCC(=O)N3c4ccccc4Sc4ccccc43)nnc2-c2ccncc2)cc1`, the inhibition is 62.6% (active). `CS(=O)(=O)N(CC(=O)Nc1ccc(Cl)c(Cl)c1)C1CCCCC1`: the inhibition is 15.8%.

Consider `CCC(=O)NC(=Nc1nc2ccccc2s1)NC(=O)CC`, for which the inhibition is 8.31%. The value for `CCC(C)(C)n1nnnc1C(c1ccccc1OC)N1CCSCC1` (stereo not given) was 6.66%. Consider `COc1ccccc1N(C(=O)Cn1nnc2ccccc21)C(C(=O)NCc1ccco1)c1ccc(C)o1` (stereo not given), for which the inhibition was -2.13%. On to `CN1CCN(c2ccc(NC(=O)COc3ccc(Cl)cc3Cl)cc2)CC1`, for which the inhibition was 98.7% (active). The result for `Cc1cc(C)cc(N(C(C)C(=O)Nc2c(C)n(C)n(-c3ccccc3)c2=O)S(C)(=O)=O)c1` (stereo not given) reads -3.81%; that for `COc1ccc(NC(=O)c2ccccc2CC[N+](=O)[O-])cc1`, 13.1%; that for `COc1ccc(C(=O)CSc2nc(C)cc(C)n2)cc1[N+](=O)[O-]`, 16%. The value for `CS(=O)(=O)N(CC(=O)N/N=C/c1ccccn1)c1ccc(Oc2ccccc2)cc1` was 32.9%; that for `OC(CNCC1CCCO1)Cn1c2ccc(Br)cc2c2cc(Br)ccc21` (stereo not given) was 101% (active). The value for `CCOc1cc(NS(=O)(=O)c2ccc(OC)cc2)c(OCC)cc1NC(C)=O` was -2.08%; that for `O=C(COC(=O)C12CC3CC(CC(O)(C3)C1)C2)NC12CC3CC(CC(C3)C1)C2` was 17.4%; that for `N#Cc1cccc(NC(=O)CCC2CCCC2)c1` was 5.79%.

`CCN1/C(=C/c2ccc3ccc(C)cc3[n+]2CC)Sc2ccccc21`: the inhibition is 100% (active). Consider `NS(=O)(=O)c1ccc(CCNC(=O)c2ccc([N+](=O)[O-])cc2[N+](=O)[O-])cc1`, for which the inhibition is -7.26%. The result for `O=C(Cc1ccccc1Cl)N1CCN(c2ccccn2)CC1` reads -2.27%; that for `CCNC(=S)Nc1ccc(OC(F)(F)F)cc1`, -1.95%; that for `CCNS(=O)(=O)c1ccc(NC(=O)Nc2cccc(OC)c2)cc1`, 3.37%. The result for `Clc1ccc(-c2nc3ccccn3c2CN2CCSCC2)cc1` reads 77.4% (active); that for `CN(C)N(C)C(=O)C(O)(c1ccccc1)c1ccccc1`, -4.98%. The result for `COc1cccc2cc(S(=O)(=O)c3ccc(C)cc3)/c(=N/NS(=O)(=O)c3ccc(C)cc3)oc12` reads -0.64%. Regarding `Cc1cc(Cl)ccc1OCCCC(=O)NCc1ccncc1`, the inhibition was -0.52%. As to `O=C(COc1ccc(S(=O)(=O)N2CCCCC2)cc1)NCc1ccccn1`, the inhibition is -4.35%.

On to `Cc1ccc(OCC(=O)NNC(=S)NCc2ccccc2)cc1`, for which the inhibition was -2.06%. The result for `S=C(NCc1cccnc1)Nc1ccc(Cl)cc1Cl` reads 10.6%.

The record behind these values is PubChem BioAssay AID1063 (University of Pittsburgh Molecular Library Screening Center, 2008).
